Test results as given in article PMC7819943, “Rice protein-binding microarrays: a tool to detect cis-acting elements near promoter regions in rice”.
In all, about 68,000 sequences were measured (“fluorescence intensity (a.u.)”: median about 9,100, highest 2% from about 16,000 on). The sample holds the highest values, similar sequences and a random draw of the others, so the mix is not that of the screen.

These sequences were tested against OsWRKY34 (Oryza sativa, UniProt Q0JBA9 1-250) (assay: protein-binding microarray (RPBM); PBS, 2% BSA, 51.3 ng/ul salmon testes DNA, 50 uM zinc acetate, 200 nM TF, 25 C, 1 h; high values mean tight binding). Details: protein: recombinant; tags: N-terminal polyhistidine and DsRed monomer fusion (pET32a); label: CyDye5-dUTP incorporated in the synthesized complementary strand; 3' TTTTT single-stranded linker to array surface; dsDNA, one strand shown.
OsWRKY34, sequence (Q0JBA9 entry or part of it): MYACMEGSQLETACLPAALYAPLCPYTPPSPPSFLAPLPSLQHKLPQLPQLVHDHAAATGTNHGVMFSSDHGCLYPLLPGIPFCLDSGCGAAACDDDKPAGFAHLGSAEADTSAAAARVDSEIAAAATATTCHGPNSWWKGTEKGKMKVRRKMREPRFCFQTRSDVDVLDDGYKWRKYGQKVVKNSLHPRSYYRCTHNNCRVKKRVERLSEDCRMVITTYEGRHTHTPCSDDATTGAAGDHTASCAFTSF
Procedure, shortened: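 Binding signal is defined as the fluorescence intensity of each feature in arbitrary units, read on an Axon 4000B scanner. Transcription factors with N-terminal polyhistidine and DsRed fusions came from E. coli BL21-CodonPlus and were purified on Ni–NTA. They were incubated at 200 nM for 1 h at 25 °C on a custom Agilent array that had been made double-stranded with Cy5-dUTP, with 50 µM zinc acetate present, and the array was washed.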
In the case of “AGTTTTCTTTGTTCACCTACCGTTTTTTTAGCACGTAGTTCGGAGTCACCTAGTGCAG”, the binding signal is reported as 10500 fluorescence intensity (a.u.).
With “ACACCATTGACTTTTTAATATGTGTTTGACCATTCGTCTTCGGAGTCACCTAGTGCAG” the binding signal was 19200 fluorescence intensity (a.u.).
With “AACCTTTTCTTTCTTTCTTCACTTTGGTTGCGTTGCGTCTCGGAGTCACCTAGTGCAG” the binding signal was 24200 fluorescence intensity (a.u.).
In the case of “GAAATGAGGGGTGGGATTGGGATTGGGATTGGAAAATGAACGGAGTCACCTAGTGCAG”, the binding signal is reported as 11800 fluorescence intensity (a.u.).
With “ATGATGCCGTTGACTTTTTGAACAACGTTTGACTATTCGTCGGAGTCACCTAGTGCAG” the binding signal was 32600 fluorescence intensity (a.u.).
For “AGTTGGCTATAATATATTTCTTCTCTCTCTATCTCTCATTCGGAGTCACCTAGTGCAG”, the binding signal was 17700 fluorescence intensity (a.u.).
For “CTCCATATTTTAATGTATGCCGCCGTTGACTTTTTGTTTACGGAGTCACCTAGTGCAG”, the binding signal was 20200 fluorescence intensity (a.u.).
For “AGGCTCTATTGGTTTCTCCTCTGTACATACAGTAGTAGTCCGGAGTCACCTAGTGCAG”, the binding signal was 8640 fluorescence intensity (a.u.).
In the case of “CCGTTGACTTTTTAGTACATGTTTAACCGTTCGTCTTATTCGGAGTCACCTAGTGCAG”, the binding signal is reported as 38600 fluorescence intensity (a.u.).
With “GCCGGTCTCCTCCCCGCCACCGCCGCCGCCGCCGCCAATGCGGAGTCACCTAGTGCAG” the binding signal was 8650 fluorescence intensity (a.u.).
“CCGAAGATATCAACCAAACAGACCCGAACTTCTTCCCATTCGGAGTCACCTAGTGCAG” was tested, and the binding signal was 8360 fluorescence intensity (a.u.).
“TTTGCGGGTGGAGTTTTTTAAGTTTTTGGATTTCCTGTTTCGGAGTCACCTAGTGCAG” was tested, and the binding signal was 11700 fluorescence intensity (a.u.).
“AACGTACTAATGCATGACACCGTTGACTTTTTTTCAACGTCGGAGTCACCTAGTGCAG” was tested, and the binding signal was 40400 fluorescence intensity (a.u.).
“TACTTGGCTATACTATTAAACTTGCTCTCGCACCATCTTTCGGAGTCACCTAGTGCAG” was tested, and the binding signal was 9680 fluorescence intensity (a.u.).
“ATCATATGAACACGTTATCTTTTTATTTTATACCGGTTCACGGAGTCACCTAGTGCAG” was tested, and the binding signal was 8840 fluorescence intensity (a.u.).
For “AGCTGGTCATATTCTATGTTGATTATCTTCATGGTATGAACGGAGTCACCTAGTGCAG”, the binding signal was 9730 fluorescence intensity (a.u.).
For “GGACCACCCTGCCGCGGACATCACCCATCTCGTCATCTCCCGGAGTCACCTAGTGCAG”, the binding signal was 9570 fluorescence intensity (a.u.).
With “GCCGCCATCCCCACCATCGCCGTCGCCGTCGCCTCGCCTCCGGAGTCACCTAGTGCAG” the binding signal was 13300 fluorescence intensity (a.u.).
With “CACACACACCCTGTCGAGCGAATATGCATGTCTTCTCAAGCGGAGTCACCTAGTGCAG” the binding signal was 8960 fluorescence intensity (a.u.).
“CCCCGCCGTCCGCGCCGACCGCGACCTGCGCTACGCCGCCCGGAGTCACCTAGTGCAG” was tested, and the binding signal was 8450 fluorescence intensity (a.u.).
For “TATTTTCCGTGTGTACCGTTCCGGTTATCAATACCAGCGCCGGAGTCACCTAGTGCAG”, the binding signal was 8380 fluorescence intensity (a.u.).
In the case of “GAGGAGAGAGAGAGAGAGTGGTGGTGGTGGTGGTGAGATGCGGAGTCACCTAGTGCAG”, the binding signal is reported as 8460 fluorescence intensity (a.u.).
In the case of “GCGGAGGTGGTGTGGGTGGGTGAGTGAGTGAGGAGTGATGCGGAGTCACCTAGTGCAG”, the binding signal is reported as 17400 fluorescence intensity (a.u.).
In the case of “CGTTGACTTTTTAGTACATGTTTGACCATTCGTCTTATTCCGGAGTCACCTAGTGCAG”, the binding signal is reported as 36100 fluorescence intensity (a.u.).
With “TTCTTTTCTTTTTCTTTTTCGTTTTCTTCTTATTCTTTTTCGGAGTCACCTAGTGCAG” the binding signal was 12900 fluorescence intensity (a.u.).
“ACCGATGACTTTTGGCAAAACTTACAGTAAAACTGCTTATCGGAGTCACCTAGTGCAG” was tested, and the binding signal was 8850 fluorescence intensity (a.u.).
“ACTTTGTCACTTGACTTATTCTCTGGCCGTGCGTATAAATCGGAGTCACCTAGTGCAG” was tested, and the binding signal was 8150 fluorescence intensity (a.u.).
With “GGGGTATGAAATGTTTTTTTTTTCCTTTACGTTTCTTTTTCGGAGTCACCTAGTGCAG” the binding signal was 15400 fluorescence intensity (a.u.).
For “TATTGTGTACTACATCTTTTATTATTTCTTTCAAATTTCACGGAGTCACCTAGTGCAG”, the binding signal was 10500 fluorescence intensity (a.u.).
For “TGTGGATGGCGTGGATAAGTTGACAGTTGAAAATACAAAACGGAGTCACCTAGTGCAG”, the binding signal was 9130 fluorescence intensity (a.u.).
“TGTTTGACCGTTCGTCTTATTAAAATTTTTTTGTGAAATACGGAGTCACCTAGTGCAG” was tested, and the binding signal was 8610 fluorescence intensity (a.u.).
“AATCACCATCATCGCTGTTTGGGAGGGTCTGCCTGGCTTACGGAGTCACCTAGTGCAG” was tested, and the binding signal was 13100 fluorescence intensity (a.u.).
For “GTCTCTTTCCGCTGCTTCGTTTCTGTCTCCGGTTTATTCACGGAGTCACCTAGTGCAG”, the binding signal was 18800 fluorescence intensity (a.u.).
For “TCATTCCTATGTTTTTTCTGTGTTTTGCAATTCTCTGTTTCGGAGTCACCTAGTGCAG”, the binding signal was 14900 fluorescence intensity (a.u.).
In the case of “TTTCAGAGCTATTTGGCCTTTAATACACTTTCCTATTAAGCGGAGTCACCTAGTGCAG”, the binding signal is reported as 8710 fluorescence intensity (a.u.).
In the case of “TCTGACACCTATCTCTCCTGGATTCTCCATGCTTTCTTTCCGGAGTCACCTAGTGCAG”, the binding signal is reported as 10300 fluorescence intensity (a.u.).
“CTACTTATCATCCATTTAAACATGCTACTAGTCATTCTTCCGGAGTCACCTAGTGCAG” was tested, and the binding signal was 10200 fluorescence intensity (a.u.).
In the case of “ACTCCTACAGTAGTGACTTGAGTAGCGCTTCTTTTTTCCACGGAGTCACCTAGTGCAG”, the binding signal is reported as 9440 fluorescence intensity (a.u.).
For “TGATATCTTTTTCTTTAATGACTTTCCGTGTTTTCAACGTCGGAGTCACCTAGTGCAG”, the binding signal was 8090 fluorescence intensity (a.u.).
“GATTGATTATCCTTTTCTTAAACTATTTTCCTGTTTTTCACGGAGTCACCTAGTGCAG” was tested, and the binding signal was 13200 fluorescence intensity (a.u.).
“ATTTGGTTTTATATGTTTGTGGAGTGATATATTTCGTATTCGGAGTCACCTAGTGCAG” was tested, and the binding signal was 8350 fluorescence intensity (a.u.).
In the case of “ACATTCTCTTATACCCATCACAATCATTTGCTCAATAGGGCGGAGTCACCTAGTGCAG”, the binding signal is reported as 8620 fluorescence intensity (a.u.).
“ATACCCGTCTTTTCCTTCCCTTTCATCAATTGCCTCTTGTCGGAGTCACCTAGTGCAG” was tested, and the binding signal was 11500 fluorescence intensity (a.u.).
In the case of “CATCTCCTCCGTTTTCCGCGCACATGTTTTTTAAACTGCTCGGAGTCACCTAGTGCAG”, the binding signal is reported as 10400 fluorescence intensity (a.u.).
“AGGGATGGTTGGACTTATTTCTTTCGCGTTTTCCTTGGGTCGGAGTCACCTAGTGCAG” was tested, and the binding signal was 10900 fluorescence intensity (a.u.).
With “TTGATCCTGCTTTTAGTTATAGTTTTTGTTAGGGTGTATTCGGAGTCACCTAGTGCAG” the binding signal was 10100 fluorescence intensity (a.u.).
In the case of “CAGACCTGGAGGTTGTTGCCCTTGATGTGCGCCCAGATGACGGAGTCACCTAGTGCAG”, the binding signal is reported as 8470 fluorescence intensity (a.u.).
With “CGTTGGGAGTTGGGAGGGATGGGTGGTGCATCAAGATTGACGGAGTCACCTAGTGCAG” the binding signal was 23500 fluorescence intensity (a.u.).
With “CACCACACGTCACGCTTCCACCTCCACCTCCACCTCACTGCGGAGTCACCTAGTGCAG” the binding signal was 11900 fluorescence intensity (a.u.).
In the case of “ATTTGTCTCTTTCGCGTCGTCTCTAACCTAACGTCCCAGACGGAGTCACCTAGTGCAG”, the binding signal is reported as 13100 fluorescence intensity (a.u.).
For “GTTGGGGAGCGGGGTGTGTGTGCCAGGCGCTCGGGCGGGGCGGAGTCACCTAGTGCAG”, the binding signal was 19500 fluorescence intensity (a.u.).
In the case of “GCTGCTGGTGGTGGTAGTAGGACTTGGGGCTCGTGTTGTGCGGAGTCACCTAGTGCAG”, the binding signal is reported as 9720 fluorescence intensity (a.u.).
In the case of “CACGACCTTAAGCCTCATAATTTGGACAATCACAGCAACTCGGAGTCACCTAGTGCAG”, the binding signal is reported as 9170 fluorescence intensity (a.u.).
In the case of “GGTGAGTTCTTGATTTGGGCGTGGAGCTTTTTTTCTTGGTCGGAGTCACCTAGTGCAG”, the binding signal is reported as 8170 fluorescence intensity (a.u.).
“GGGGTGACATTTCAATTGTTTTTCTCTTATATTTGTAATCCGGAGTCACCTAGTGCAG” was tested, and the binding signal was 20100 fluorescence intensity (a.u.).
